Measured values from the supplement of paper PMC8728848.
This is one part of a sample in which the strongest signals are shown more often than they occur.

Key:
Assay in all cases: glycan array binding signal (z-score within array); higher = stronger binding
Settings in all cases: glycan notation: IUPAC condensed, linker removed
[1] = target: Fuc(a1-2)Gal(b1-3)GlcNAc
How it was run: (§1)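 Glycan array data came from 3228 arrays in the Consortium for Functional Glycomics database, and only arrays with an available protein sequence were kept. Glycan names were put into IUPAC-condensed notation, and columns mapping to the same glycan were averaged. The binding signal is a within-array Z-score, averaged across arrays of one protein sequence run at different concentrations or buffers and across linkers. A negative Z-score can be read as non-binding.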

[2] = target: Fuc(a1-2)Gal(b1-3)GlcNAc(b1-3)Gal(b1-4)Glc
How it was run: as §1

[3] = target: Fuc(a1-2)Gal(b1-4)Glc
How it was run: as §1

[4] = target: Fuc(a1-2)Gal(b1-4)GlcNAc(b1-2)Man(a1-3)[Fuc(a1-2)Gal(b1-4)GlcNAc(b1-2)Man(a1-6)]Man(b1-4)GlcNAc(b1-4)[Fuc(a1-6)]GlcNAc
How it was run: as §1

[5] = target: Fuc(a1-2)Gal(b1-4)GlcNAc(b1-2)[Fuc(a1-2)Gal(b1-4)GlcNAc(b1-4)]Man(a1-3)[Fuc(a1-2)Gal(b1-4)GlcNAc(b1-2)Man(a1-6)]Man(b1-4)GlcNAc(b1-4)GlcNAc
How it was run: as §1

[6] = target: Fuc(a1-2)Gal(b1-4)GlcNAc(b1-3)[Fuc(a1-3)[Gal(b1-4)]GlcNAc(b1-6)]Gal(b1-4)Glc
How it was run: as §1

[7] = target: Fuc(a1-2)Gal(b1-4)[Fuc(a1-3)]GlcNAc(b1-2)Man(a1-3)[Fuc(a1-2)Gal(b1-4)[Fuc(a1-3)]GlcNAc(b1-2)Man(a1-6)]Man(b1-4)GlcNAc(b1-4)[Fuc(a1-6)]GlcNAc
How it was run: as §1

[8] = target: Fuc(a1-2)[Gal(a1-3)]Gal(b1-3)GlcNAc(b1-3)GalNAc
How it was run: as §1

[9] = target: Fuc(a1-2)[Gal(a1-3)]Gal(b1-4)[Fuc(a1-3)]GlcNAc
How it was run: as §1

[10] = target: Fuc(a1-2)[GalNAc(a1-4)]Gal(b1-4)GlcNAc
How it was run: as §1

[11] = target: Fuc(a1-3)[Gal(b1-4)]GlcNAc(b1-2)Man(a1-3)[Fuc(a1-3)[Gal(b1-4)]GlcNAc(b1-2)Man(a1-6)]Man(b1-4)GlcNAc(b1-4)GlcNAc
How it was run: as §1

[12] = target: Fuc(a1-3)[Gal(b1-4)]GlcNAc(b1-3)GalNAc
How it was run: as §1

[13] = target: Fuc(a1-3)[Gal3S(b1-4)]GlcNAc6S
How it was run: as §1

[14] = target: Gal(a1-3)Gal(b1-3)GlcNAc(b1-2)Man
How it was run: as §1

[15] = target: Gal(a1-3)Gal(b1-4)GlcNAc(b1-3)GalNAc
How it was run: as §1

[16] = target: Gal(a1-3)[Gal(a1-4)]Gal(b1-4)GlcNAc
How it was run: as §1

[17] = target: Gal(a1-4)Gal(b1-4)GlcNAc(b1-2)Man(a1-3)[Gal(a1-4)Gal(b1-4)GlcNAc(b1-2)Man(a1-6)]Man(b1-4)GlcNAc(b1-4)GlcNAc
How it was run: as §1

[18] = target: Gal(b1-3)Gal(b1-4)GlcNAc
How it was run: as §1

[19] = target: Gal(b1-3)GlcNAc(b1-2)Man(a1-3)[Gal(b1-3)GlcNAc(b1-2)Man(a1-6)]Man(b1-4)GlcNAc(b1-4)GlcNAc
How it was run: as §1

[20] = target: Gal(b1-3)[Fuc(a1-4)]GlcNAc(b1-3)Gal(b1-4)[Fuc(a1-3)]GlcNAc
How it was run: as §1

[21] = target: Gal(b1-4)GalNAc(b1-3)[Fuc(a1-2)]Gal(b1-4)GlcNAc
How it was run: as §1

[22] = target: Gal(b1-4)GlcNAc(b1-2)[Gal(b1-4)GlcNAc(b1-6)]Man(a1-6)[GlcNAc(b1-4)][Gal(b1-4)GlcNAc(b1-2)[Gal(b1-4)GlcNAc(b1-4)]Man(a1-3)]Man(b1-4)GlcNAc(b1-4)[Fuc(a1-6)]GlcNAc
How it was run: as §1

[23] = target: Gal(b1-4)GlcNAc(b1-3)Gal(b1-4)GlcNAc(b1-3)Gal(b1-4)GlcNAc(b1-3)Gal(b1-4)GlcNAc(b1-3)Gal(b1-4)GlcNAc(b1-3)Gal(b1-4)GlcNAc(b1-2)Man(a1-3)[Gal(b1-4)GlcNAc(b1-3)Gal(b1-4)GlcNAc(b1-3)Gal(b1-4)GlcNAc(b1-3)Gal(b1-4)GlcNAc(b1-3)Gal(b1-4)GlcNAc(b1-3)Gal(b1-4)GlcNAc(b1-2)Man(a1-6)]Man(b1-4)GlcNAc(b1-4)GlcNAc
How it was run: as §1

[24] = target: Gal3S(b1-4)[Fuc(a1-3)]Glc6S
How it was run: as §1

[25] = target: Gal3S6S(b1-4)GlcNAc6S
How it was run: as §1

[26] = target: Gal6S(b1-3)GlcNAc
How it was run: as §1

[27] = target: GalNAc(b1-3)GalNAc
How it was run: as §1

B1: PX9937D-bvu-500-26-500 (Bacteroides vulgatus) (protein)
chain: DPVSDITDLNYWKTPEQFDSFVFGLHSRFRSHSWNMFLLGEARSDVFGGIPFGGEATQGMERFPYNTLNAENPGISGFGDLYQNINQMNLFISRTLHTDVLTESARNYYLGQVYGLRAYYMYQLYRSWGDVVFTEEPSLGFEVGKLAKAATPAAEIFEQVKKDIESSLSYFGSDYTIKEKKSLWSKAATLMLKADVYLWSAHRDGGEGDARTAKNALVDIQNNISRSNLDLMDTYQGVFAYDNKGNKEIIFTIHNELFEYNLWNGNNDLFPQADYLGKFYNADGTLINTSVENNFGIMRLMVKLENFKKFLPGDTRRDVTLKDVYNKVENGKLELVGVYPHKYWGVMNGSTRVRCDDYPIYRYSDLLLMLAEAKVLLGEDPATEINRVRRRAFGDAYDASTVGFPNQEVDKRPADAVLQERLFEFMLEGKRWYDLRRFGDSYVLDYTPAEPARLLWPINQGALTNNPLLKQTVGY
glycan array binding signal (z-score) [1]: -0.32 | glycan array binding signal (z-score) [2]: -0.541 | glycan array binding signal (z-score) [3]: -0.401 | glycan array binding signal (z-score) [4]: 2.63 | glycan array binding signal (z-score) [5]: 0.277 | glycan array binding signal (z-score) [6]: -0.243 | glycan array binding signal (z-score) [7]: 5.16 | glycan array binding signal (z-score) [8]: -0.226 | glycan array binding signal (z-score) [9]: -0.096 | glycan array binding signal (z-score) [10]: 1.69 | glycan array binding signal (z-score) [11]: 6.27 | glycan array binding signal (z-score) [12]: -0.063 | glycan array binding signal (z-score) [13]: 0.002 | glycan array binding signal (z-score) [14]: 4.49 | glycan array binding signal (z-score) [15]: -0.404 | glycan array binding signal (z-score) [16]: 2.38 | glycan array binding signal (z-score) [17]: 9.96 | glycan array binding signal (z-score) [18]: -0.412 | glycan array binding signal (z-score) [19]: 4.38 | glycan array binding signal (z-score) [20]: -0.383 | glycan array binding signal (z-score) [21]: -0.3 | glycan array binding signal (z-score) [22]: 5.5 | glycan array binding signal (z-score) [23]: 2.58 | glycan array binding signal (z-score) [24]: 0.78 | glycan array binding signal (z-score) [25]: 0.182 | glycan array binding signal (z-score) [26]: 1.2 | glycan array binding signal (z-score) [27]: -0.663
